# According to the supplement of paper PMC8728848:
# The sample as a whole holds a higher share of the strongest signals than the screen did.
# Tests used:
# Assay in all cases: glycan array binding signal (z-score within array); higher = stronger binding
# Settings in all cases: glycan notation: IUPAC condensed, linker removed
# [1] = target: Gal(b1-4)GlcNAc(b1-3)Gal(b1-4)GlcNAc(b1-3)Gal(b1-4)GlcNAc(b1-2)Man(a1-3)[Gal(b1-4)GlcNAc(b1-3)Gal(b1-4)GlcNAc(b1-3)Gal(b1-4)GlcNAc(b1-2)Man(a1-6)]Man(b1-4)GlcNAc(b1-4)GlcNAc
# Summary of the method: (§1)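 From the Consortium for Functional Glycomics database, 3228 arrays were curated, keeping only those whose protein sequence was available. Binding is given as a within-array Z-score averaged across arrays sharing a protein sequence and across linkers. Negative Z-scores can be read as non-binding.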
# [2] = target: Gal(b1-4)GlcNAc(b1-3)Gal(b1-4)GlcNAc(b1-3)Gal(b1-4)GlcNAc(b1-3)Gal(b1-4)GlcNAc(b1-2)Man(a1-3)[Gal(b1-4)GlcNAc(b1-3)Gal(b1-4)GlcNAc(b1-3)Gal(b1-4)GlcNAc(b1-3)Gal(b1-4)GlcNAc(b1-2)Man(a1-6)]Man(b1-4)GlcNAc(b1-4)[Fuc(a1-6)]GlcNAc
# Summary of the method: as §1
# [3] = target: Gal(b1-4)GlcNAc(b1-3)Gal(b1-4)GlcNAc(b1-3)Gal(b1-4)GlcNAc(b1-3)Gal(b1-4)GlcNAc(b1-2)[Gal(b1-4)GlcNAc(b1-3)Gal(b1-4)GlcNAc(b1-3)Gal(b1-4)GlcNAc(b1-3)Gal(b1-4)GlcNAc(b1-6)]Man(a1-6)[Gal(b1-4)GlcNAc(b1-3)Gal(b1-4)GlcNAc(b1-3)Gal(b1-4)GlcNAc(b1-3)Gal(b1-4)GlcNAc(b1-2)Man(a1-3)]Man(b1-4)GlcNAc(b1-4)[Fuc(a1-6)]GlcNAc
# Summary of the method: as §1
# [4] = target: Gal(b1-4)GlcNAc(b1-3)Gal(b1-4)GlcNAc(b1-3)Gal(b1-4)GlcNAc(b1-3)Gal(b1-4)GlcNAc(b1-3)Gal(b1-4)GlcNAc(b1-2)Man(a1-3)[Gal(b1-4)GlcNAc(b1-3)Gal(b1-4)GlcNAc(b1-3)Gal(b1-4)GlcNAc(b1-3)Gal(b1-4)GlcNAc(b1-3)Gal(b1-4)GlcNAc(b1-2)Man(a1-6)]Man(b1-4)GlcNAc(b1-4)GlcNAc
# Summary of the method: as §1
# [5] = target: Gal(b1-4)GlcNAc(b1-3)Gal(b1-4)GlcNAc(b1-3)Gal(b1-4)GlcNAc(b1-3)Gal(b1-4)GlcNAc(b1-3)Gal(b1-4)GlcNAc(b1-2)Man(a1-3)[Gal(b1-4)GlcNAc(b1-3)Gal(b1-4)GlcNAc(b1-3)Gal(b1-4)GlcNAc(b1-3)Gal(b1-4)GlcNAc(b1-3)Gal(b1-4)GlcNAc(b1-2)Man(a1-6)]Man(b1-4)GlcNAc(b1-4)[Fuc(a1-6)]GlcNAc
# Summary of the method: as §1
# Gal6S(b1-3)GlcNAc6S = target: Gal6S(b1-3)GlcNAc6S
# Summary of the method: as §1
# GalNAc(b1-4)GlcNAc = target: GalNAc(b1-4)GlcNAc
# Summary of the method: as §1
# GalNAc3S(b1-4)GlcNAc = target: GalNAc3S(b1-4)GlcNAc
# Summary of the method: as §1
# [6] = target: GlcNAc(a1-3)Gal(b1-4)GlcNAc
# Summary of the method: as §1
# [7] = target: GlcNAc(b1-3)Gal(b1-4)GlcNAc(b1-3)Gal(b1-4)GlcNAc(b1-3)Gal(b1-4)GlcNAc(b1-3)Gal(b1-4)GlcNAc(b1-2)Man(a1-3)[GlcNAc(b1-3)Gal(b1-4)GlcNAc(b1-3)Gal(b1-4)GlcNAc(b1-3)Gal(b1-4)GlcNAc(b1-3)Gal(b1-4)GlcNAc(b1-2)Man(a1-6)]Man(b1-4)GlcNAc(b1-4)[Fuc(a1-6)]GlcNAc
# Summary of the method: as §1
# GlcNAc(b1-3)GalNAc = target: GlcNAc(b1-3)GalNAc
# Summary of the method: as §1
# Man(a1-2)Man(a1-3)Man = target: Man(a1-2)Man(a1-3)Man
# Summary of the method: as §1
# Neu5Ac(a2-3)Gal = target: Neu5Ac(a2-3)Gal
# Summary of the method: as §1
# [8] = target: Neu5Ac(a2-3)Gal(b1-3)GalNAc
# Summary of the method: as §1
# [9] = target: Neu5Ac(a2-3)Gal(b1-3)GlcNAc(b1-3)Gal(b1-4)GlcNAc
# Summary of the method: as §1
# [10] = target: Neu5Ac(a2-3)Gal(b1-3)[Neu5Ac(a2-6)]GlcNAc(b1-3)[Fuc(a1-3)[Gal(b1-4)]GlcNAc(b1-6)]Gal(b1-4)Glc
# Summary of the method: as §1
# [11] = target: Neu5Ac(a2-3)Gal(b1-4)GlcNAc(b1-3)Gal(b1-4)GlcNAc(b1-3)Gal(b1-4)GlcNAc(b1-2)Man(a1-3)[Neu5Ac(a2-3)Gal(b1-4)GlcNAc(b1-3)Gal(b1-4)GlcNAc(b1-3)Gal(b1-4)GlcNAc(b1-2)Man(a1-6)]GalNAc
# Summary of the method: as §1
# [12] = target: Neu5Ac(a2-3)Gal(b1-4)[Fuc(a1-3)]GlcNAc(b1-3)GalNAc
# Summary of the method: as §1
# [13] = target: Neu5Ac(a2-3)Gal6S(b1-4)[Fuc(a1-3)]GlcNAc
# Summary of the method: as §1
# [14] = target: Neu5Ac(a2-6)Gal(b1-3)GlcNAc(b1-3)[Gal(b1-4)GlcNAc(b1-6)]Gal(b1-4)Glc
# Summary of the method: as §1
# [15] = target: Neu5Ac(a2-6)Gal(b1-4)GlcNAc(b1-2)Man(a1-6)[GlcNAc(b1-2)Man(a1-3)]Man(b1-4)GlcNAc(b1-4)GlcNAc
# Summary of the method: as §1
# [16] = target: Neu5Ac(a2-6)Gal(b1-4)GlcNAc(b1-3)Gal(b1-4)[Fuc(a1-3)]GlcNAc(b1-3)Gal(b1-4)[Fuc(a1-3)]GlcNAc
# Summary of the method: as §1
# Neu5Ac(a2-8)Neu5Ac = target: Neu5Ac(a2-8)Neu5Ac
# Summary of the method: as §1
# [17] = target: Neu5Gc(a2-3)Gal(b1-3)[Fuc(a1-4)]GlcNAc
# Summary of the method: as §1
# [18] = target: Neu5Gc(a2-3)Gal(b1-4)GlcNAc(b1-3)Gal(b1-4)GlcNAc(b1-2)Man(a1-3)[Neu5Gc(a2-3)Gal(b1-4)GlcNAc(b1-3)Gal(b1-4)GlcNAc(b1-2)Man(a1-6)]Man(b1-4)GlcNAc(b1-4)GlcNAc
# Summary of the method: as §1
binder,measurement,setting,value
GS7807H-bfa-490-18-490 (Bacteroides fragilis) (protein) GNLEEMNIDPDNATQTHPKLLLTQICMNAFKRGTDGMYATKKVIQADGESADQYYKWTRGSFGYYDNLRNVQKMGEEAERVNAPVYTALTKFFRAYYFYELTLRFGDIPYSQALKGEKEEIYTPEYDAQEDVFAGILQELREADEILANDASVIDGDIIYNGNSTQWRKLINSFRLKVLMTLSNHTTVGNINIASEFKNIATNSPLMNSLADNGQLVYLDQQGNRYPQFNAQWSGYYMDDTFIQRMRERRDPRLFIFSAQTNKGKTEGKPIDDFSSYEGGDPAAPYSDAIIKVSEGTISPINDRFRTDPIVEPTMLMGYAELQQILAEAVVRGWISGNAQTYYEKGIRASFSFYETHAKDYAGYLNENAVAQYLKEPLVDFTQASGTEEQIERIIMQKYLVTFYQGNWDSFYEQLRTGYPDFRRPAGTEIPKRWMYPQGEYDNNGTNVETAITRQFGAGNDKINQATWWQKKS,glycan array binding signal (z-score),[1],2.19
same,glycan array binding signal (z-score),[2],2.51
same,glycan array binding signal (z-score),[3],2.08
same,glycan array binding signal (z-score),[4],1.71
same,glycan array binding signal (z-score),[5],2.17
same,glycan array binding signal (z-score),Gal6S(b1-3)GlcNAc6S,1.52
same,glycan array binding signal (z-score),GalNAc(b1-4)GlcNAc,0.462
same,glycan array binding signal (z-score),GalNAc3S(b1-4)GlcNAc,-0.743
same,glycan array binding signal (z-score),[6],-0.677
same,glycan array binding signal (z-score),[7],4.28
same,glycan array binding signal (z-score),GlcNAc(b1-3)GalNAc,-0.454
same,glycan array binding signal (z-score),Man(a1-2)Man(a1-3)Man,0.369
same,glycan array binding signal (z-score),Neu5Ac(a2-3)Gal,-0.022
same,glycan array binding signal (z-score),[8],-0.368
same,glycan array binding signal (z-score),[9],-0.526
same,glycan array binding signal (z-score),[10],-0.176
same,glycan array binding signal (z-score),[11],9.02
same,glycan array binding signal (z-score),[12],5.66
same,glycan array binding signal (z-score),[13],-0.29
same,glycan array binding signal (z-score),[14],0.078
same,glycan array binding signal (z-score),[15],-0.141
same,glycan array binding signal (z-score),[16],-0.32
same,glycan array binding signal (z-score),Neu5Ac(a2-8)Neu5Ac,-0.459
same,glycan array binding signal (z-score),[17],-0.469
same,glycan array binding signal (z-score),[18],-0.11
